Screening data (PubChem)
Most compounds without a hit are left out; they make up all but 6.5% or so of the library.
HCMV inh: qHTS Assay for inhibitors of the human cytomegalovirus (HCMV). HFF cells, HCMV-luciferase reporter, 72 h; active compounds read low. activity change, negative = inhibition, % at 57.5 µM. 410,000 tested, 4.5% active; in the data active = activity change below about -60%; inconclusive = no clear call, values can overlap the other calls; inactive = above about -39%
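Luciferase read-out from HCMV-luciferase-infected HFFs (MOI 1 PFU/cell) 72 h post infection at 37C; compounds added after 16 h cell attachment; activity normalized between buffer-only basal and Salinomycin (10uM) inhibitor controls.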
FMDV inh: High Throughput Screening for Foot and Mouth Disease Virus Antivirals; FMDV antiviral cell-based qHTS; 410,000 tested, 1.2% active; AID 1159524, 2015; Potency, µM (doses to about 57.9 µM), for the others: at the highest dose activity change, negative = inhibition, most hits filed as inhibitors; calls by dose curve; tested in HEK293T cells; note: read-out not given here; potency is the fitted concentration of half-maximal effect; nearly all actives have a fitted effect of over 45% in size
VACV Venus inh: qHTS for Stage-Specific Inhibitors of Vaccinia Orthopoxvirus: Venus Reporter Primary qHTS | Vaccinia virus Venus reporter expression, fluorescence | Potency, µM (doses to about 36.5 µM), for inactives: at the highest dose activity change, negative = inhibition, actives largely listed as inhibitors | 330,000 tested, 0.46% active | AID 720580, 2013; calls by dose curve; tested in A549 cells; note: potency is the fitted concentration of half-maximal effect; nearly all actives have a fitted effect of over 30% in size
Marburg entry inh: qHTS for inhibitors of binding or entry into cells for Marburg Virus. Marburg virus pseudotyped entry inhibition, cell reporter. Potency, µM (doses to about 37.8 µM), for the others: top-dose activity change, negative = inhibition, actives largely listed as inhibitors. 300,000 tested, 1.8% active. AID 540276, 2011; calls by dose curve; tested in HEK293 cells; note: potency is the fitted concentration of half-maximal effect
Vaccinia mCherry: qHTS for Stage-Specific Inhibitors of Vaccinia Orthopoxvirus: mCherry Reporter Primary qHTS | Vaccinia virus mCherry reporter infection, fluorescence | Potency, µM (highest dose often 36.5 µM), inactives show at the highest dose activity change, negative = inhibition, most hits filed as inhibitors | 310,000 tested, 0.63% active; calls by dose curve; tested in A549 cells; note: potency is the fitted concentration of half-maximal effect; nearly all actives have a fitted effect of over 35% in size
Lassa entry inh: qHTS for Inhibitors of binding or entry into cells for Lassa Virus; Potency, µM (titrated, usually from 37.9 µM), inactives show at the top dose activity change, negative = inhibition, actives largely listed as inhibitors; 300,000 tested, 1.2% active; Lassa virus pseudotype entry inhibition, cell reporter; calls by dose curve; tested in HEK293 cells; note: potency is the fitted concentration of half-maximal effect; nearly all actives have a fitted effect of over 50% in size
* hit, by the source's call; i = inactive; ? = inconclusive; · = no result given; [ ] = dose if it differs, or a comment. % is set by controls: 0 for no effect and ±100 for the full control effect.

SMILES	HCMV inh	FMDV inh	VACV Venus inh	Marburg entry inh	Vaccinia mCherry	Lassa entry inh
COc1ccc(CCN2C(=O)C3C4C=CC(C3C2=O)C2C(=O)N(CCc3ccc(OC)c(OC)c3)C(=O)C42)cc1OC (stereo not given)	-94*	?	·	-7%	·	?
COc1cc(CN(C(=O)COc2ccccc2Cl)c2ccccn2)cc(OC)c1OC	26	-5%	-10%	4%[46.1 µM]	i	1%[46.1 µM]
Cc1csc(NC(=O)c2cc3c(s2)CCCCC3)n1	?	8.9µM*	?	?	·	2.2µM*
Cn1ncc(Cl)c1C(=O)N1CCN(c2ccc(Cl)c(Cl)c2)CC1	1	28µM*	-14%	?	-14%	7%
Cc1[nH]n(-c2ccccc2)c(=O)c1N=Nc1c(O)cc(S(=O)(=O)N(C)C)c2ccccc12	-99*	13µM*	?	·	?	·
Cc1cccc(Nc2ncnc3ccc(Br)cc23)c1	-60*	-19%	?	?	-1%	-6%[46.1 µM]
O=[N+]([O-])c1ccc(COc2cccc(CO)c2)cc1	51	·	·	·	·	·
CCOC(=O)Cn1c(=O)oc2cc(S(=O)(=O)Nc3ccccc3F)ccc21	-1	5%	2%	19%[46.1 µM]	3%	4%[46.1 µM]
CCCC(=O)Nc1nc(-c2ccc(Cl)s2)cs1	105	9%	·	·	·	·
Cc1ccc(CNC(=O)CCc2c(C)nc3c4c(C)cc(C)nc4nn3c2C)cc1	2	-15%	-8%	6%[46.1 µM]	-8%	14%[46.1 µM]
O=C(Nc1ccc(F)cc1)c1cccnc1Oc1ccccc1	40	-16%	0%	8%	-3%	-11%
O=c1nc(/C=C/c2cccn2-c2ccc([N+](=O)[O-])cc2)cc(C(F)(F)F)[nH]1	-24	-20%	-29%	13%[46.1 µM]	-30%	-3%
CCCC1=Nc2cc(C(=O)NC3CCC(C)CC3)ccc2Sc2ccccc21 (stereo not given)	-77*	5%	-21%[7.34 µM]	?	-26%[7.34 µM]	?
Cc1ccc(CNC(=O)c2sc3nc(C)cc(C)c3c2-n2cccc2)cc1	-16	-3%	-17%	0%[46.1 µM]	-12%	7%[46.1 µM]
N#Cc1nc(-c2cccc3ccccc23)oc1NCC1CCCO1 (stereo not given)	-67*	7%	-14%	16%	-26%	0%
OCCCn1c(CCNc2nc(-c3ccc(Cl)cc3)cs2)nc2cc(C(F)(F)F)ccc21	-63*	-15%	-21%	·	?	·
CCCCN(C)S(=O)(=O)c1cc(-c2cc(C)no2)ccc1C	0	?	-23%	·	-21%	-13%[46.1 µM]
Cc1ccc(NC(=O)c2sc(-n3nc(C)c(Cc4ccc5c(c4)OCO5)c3C)nc2C)cc1C	-113*	-4%	-6%	-1%[46.1 µM]	-10%	-10%[46.1 µM]
Cc1ccc(NC(=O)CNc2ccc(Cl)c(Cl)c2)cc1S(=O)(=O)N(C)C	-72*	?	?	?	?	?
COC(=O)c1ccc(NC(=O)c2cn(-c3ccccc3)nc2-c2ccncc2)cc1	-98*	?	-25%	13µM*	·	-15%
O=C(c1ccccc1Cc1ccccc1)N1CCN(S(=O)(=O)c2ccccc2Br)CC1	-72*	?	-25%	13µM*	?	-16%[46.1 µM]
COC(=O)C[C@H]1c2cc(F)ccc2S(=O)(=O)N1C1CC1	·	·	-7%	·	-10%	·
COC(=O)c1cc(CNC(=O)c2cnsn2)cc(NC(=O)c2ccccc2OC)c1	·	-4%	-10%	·	-22%	·
O=C(C[C@H]1C(=O)N(c2ccccc2)C[C@@H]1Cc1ccccc1)Nc1ccc(Br)cc1	23	0%	-26%	·	i	·
FC(F)(F)c1ccc2c(c1)N(CCCN1CCN(CCCl)CC1)c1ccccc1S2	-73*	11µM*	?	20µM*	·	?
CCO[C@H]1[C@H](NC(=O)c2cccnc2)c2ccccc2C12CCN(C(=O)c1cc(C)n(C)n1)CC2	·	4%	-7%	·	-14%	·
O=C(c1ccc(Cl)cc1)N1CCCCC(Sc2nnc(-c3ccc4c(c3)OCO4)o2)C1=O (stereo not given)	-67*	10µM*	·	?	·	?
COc1ccc(OC)c(-c2ccnc(-n3ncc(C(=O)N(C)CCc4ccccn4)c3C)n2)c1	·	-11%	-4%	·	-15%	·
